Rows were chosen to be rich in hits. Some 5% of all compounds tested hit in one or more screens of this group.
SENP8 block-1 = human SENP8 protease inhibitors, primary screen, biochemical, fluorescence, Nedd8 protein substrate, uHTS. Sentrin-specific protease 8 (Homo sapiens), Q96LD8. AID 602440, 2012. hit rate 0.64% among 360,000. recombinant SENP8. inhibition, % at 20 µM; in the data active = inhibition mostly above about 40%, no sharp cut-off; inactive = mostly below about 27%
AHR act = AHR activators, primary screen, cell-based, luminescence, luciferase reporter, human; AHR-responsive luciferase reporter cells; activation, % at 5 µM; hit rate 2.5% among 320,000; in the data active = activation above about 47%
Target sequence (P35869 whole entry, looked up): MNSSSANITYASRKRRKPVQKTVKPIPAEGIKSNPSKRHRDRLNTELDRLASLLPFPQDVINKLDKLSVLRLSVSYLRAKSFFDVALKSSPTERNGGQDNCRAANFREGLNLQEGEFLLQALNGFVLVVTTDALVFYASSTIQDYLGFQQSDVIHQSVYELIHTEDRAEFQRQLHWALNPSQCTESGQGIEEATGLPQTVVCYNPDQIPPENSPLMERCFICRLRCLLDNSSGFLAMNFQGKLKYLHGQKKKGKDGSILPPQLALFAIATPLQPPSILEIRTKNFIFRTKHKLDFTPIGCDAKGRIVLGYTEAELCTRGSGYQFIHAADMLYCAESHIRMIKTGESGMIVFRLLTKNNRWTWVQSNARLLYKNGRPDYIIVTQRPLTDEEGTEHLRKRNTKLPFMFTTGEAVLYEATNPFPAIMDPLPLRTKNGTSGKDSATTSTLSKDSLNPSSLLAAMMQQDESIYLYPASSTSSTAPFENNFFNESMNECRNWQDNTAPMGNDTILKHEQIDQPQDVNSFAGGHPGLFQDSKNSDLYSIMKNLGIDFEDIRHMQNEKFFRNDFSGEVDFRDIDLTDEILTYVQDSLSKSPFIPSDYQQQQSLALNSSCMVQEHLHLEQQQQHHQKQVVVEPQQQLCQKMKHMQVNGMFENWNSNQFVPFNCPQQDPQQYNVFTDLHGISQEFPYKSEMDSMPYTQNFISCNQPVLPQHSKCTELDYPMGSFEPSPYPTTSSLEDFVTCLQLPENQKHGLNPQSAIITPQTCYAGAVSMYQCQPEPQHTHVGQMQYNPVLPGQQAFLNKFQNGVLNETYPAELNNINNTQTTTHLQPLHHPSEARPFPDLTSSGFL
EBI2 antag = EBI2 receptor antagonists, beta-arrestin recruitment, primary screen, cell-based, luminescence, 7a,25-OHC stimulation, uHTS. G-protein coupled receptor 183 (Homo sapiens), P32249. hit rate 0.81% among 360,000. AID 651636, 2012. 7a,25-OHC stimulated. inhibition, % at 5 µM; in the data active = inhibition above about 38%;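 note: enzyme fragment complementation signal reports receptor beta-arrestin coupling in cells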
SENP8 block-2 = SENP8 protease inhibitors, primary screen, biochemical, luminescence | Sentrin-specific protease 8 (Homo sapiens), Q96LD8 | hit rate 1.2% among 330,000 | inhibition, % at 10 µM | purified SENP8, Z-RLRGG-aminoluciferin cleavage; in the data active = inhibition above about 50%
SENP6 block = SENP6 protease inhibitors, primary screen, biochemical, luminescence, uHTS | inhibition, % at 10 µM | Recombinant SENP6 catalytic domain, aminoluciferin luminescence | hit rate 1.8% among 330,000 | AID 2599, 2010;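 active = inhibition above about 50% at the single tested dose, limit read from the data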
SENP7 inh = SENP7 protease inhibitors, primary screen, biochemical, luminescence, uHTS. Sentrin-specific protease 7 (Homo sapiens), Q9BQF6. hit rate 1.5% among 330,000. inhibition, % at 5 µM. recombinant SENP7, Z-RLRGG-aminoluciferin luminescence, 40 min;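 active = inhibition above about 50% at the single test dose, limit read from the data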
A number is an active result; 0 = inactive; - = no result shown.

SMILES	SENP8 block-1	AHR act	EBI2 antag	SENP8 block-2	SENP6 block	SENP7 inh
CC(=O)OC1C=CCC2C(=O)c3cccc(O)c3C(O)C12 (stereo unspecified)	0	-	0	-	-	-
c1ccc2c(c1)oc1c(N3CCOCC3)ncnc12	0	73	0	0	0	0
Cc1onc(-c2c(F)cccc2Cl)c1C(N)=S	0	0	0	0	0	0
CCOC(=O)N1CCN(S(=O)(=O)N2CCCC(C(=O)NCCCN3CCCCC3CC)C2)CC1 (stereo unspecified)	0	0	0	0	0	0
COc1ccccc1N1CCN(Cc2ccc(O)c3ncccc23)CC1	0	0	73	0	0	0
Cc1ccc(NC(=O)Nc2ccc(F)c(Cl)c2)cc1	0	0	0	0	0	0
Cc1cc(Nc2nc(Cl)c(Cl)cc2Cl)n(-c2ccccc2)n1	0	67.8	0	0	0	0
Cc1noc(C)c1C(=O)OCC(=O)Nc1ncc(C(F)(F)F)cc1Cl	0	0	0	0	0	0
COc1cc(-c2nc(-c3ccccc3)c(-c3cccs3)[nH]2)cc(OC)c1O	0	0	0	0	0	0
COc1ccc([C@H]2C[C@@H](n3cc(-c4ccc(F)cc4)nn3)[C@H](O)CN2CC2CCCCC2)cc1	0	-	0	-	-	-
Cc1cccc2cc3c(NC(=O)c4ccccn4)nn(C)c3nc12	0	49	0	0	0	0
O=[N+]([O-])c1cc([N+](=O)[O-])c(Oc2cc(Cl)cc(Cl)c2)cc1NN1CCCCC1	0	0	0	0	0	0
O=c1c2ccccc2nc(-c2ccc(Br)cc2)n1Cc1ccccc1	0	0	0	0	0	0
CC(=O)N1c2ccccc2Oc2cc3ccccc3cc21	0	65	0	0	0	0
COc1cccc(NC(=S)Nc2cc(C)cc(C)n2)c1	0	66	0	0	0	0
Cc1ccn2c(NC3CCCC3)c(-c3ccncc3)nc2c1	0	0	0	0	0	0
CN(CC(=O)Nc1cccc(F)c1)C(=O)c1cc(S(=O)(=O)N2CCCCC2)ccc1N1CCOCC1	0	0	0	0	0	0
c1ccc(OCCSc2nc3ccccc3o2)cc1	0	0	0	0	0	0
COc1cc(/C=N\NC(=O)c2sc(N)nc2C)cc(OC)c1OC	0	62	0	0	0	0
CCC(=O)NC(c1cccs1)c1cc(Cl)c2ccccc2c1O (stereo unspecified)	0	0	0	0	0	0
Cc1c(Cl)cccc1NC(=O)Cn1nc(C)n2cccc2c1=O	0	0	0	0	0	0
O=C1NC(c2ccc(Br)cc2)Nc2sc3c(c21)CCC3 (stereo unspecified)	0	77	0	0	0	0
COCC(=O)Nc1nnc(CCc2ccccc2)s1	0	0	0	0	0	0
CC(C)n1c(O)c(/C=C2\C=NN=C2c2ccccc2)sc1=S	0	63.6	0	0	0	0
Cc1ccc(Cl)cc1Nc1nc(-c2sc(NC(=O)c3ccccc3)nc2C)cs1	-	0	-	0	50.9	0
SMILES	SENP8 block-1	AHR act	EBI2 antag	SENP8 block-2	SENP6 block	SENP7 inh
O=C(Oc1ccccc1/C=C\C(=O)c1cc2ccccc2o1)c1cccc(F)c1	0	70	0	0	0	0
CN1CCN(/N=C/c2nc(-c3ccc(Cl)cc3)n3ccccc23)CC1	0	48	0	0	0	0
COc1ccccc1/C=C/C=N/NC(=O)CCn1nnc2ccccc21	0	66	0	0	0	0
CCCc1c(C(=O)N/N=C/c2cccs2)nnn1-c1nonc1N	0	61	0	0	0	0
Nc1[nH]n2c(=O)c3c(nc2c1N=Nc1ccccc1)CCCC3	53	0	0	0	0	0
Cc1cc(C)nc(N/N=C/c2ccccc2OCc2cccc(Br)c2)n1	0	0	0	0	0	0
CCC1CCCCN1S(=O)(=O)c1ccc(NC(=O)c2nc(S(C)(=O)=O)ncc2Cl)cc1 (stereo unspecified)	0	0	0	0	0	0
COc1ccccc1NC(=O)c1ccc2nsnc2c1	0	56	0	0	0	0
O=C(O)c1cc(S(=O)(=O)Nc2ccc3cn[nH]c3c2)ccc1Cl	0	0	0	0	0	0
O=C1NC[C@H](CCCCN2C[C@H](Cc3ccc(O)cc3)N(CCC3CCCCC3)C(=O)C2=O)N(CCc2ccc(O)cc2)C1=O	0	-	0	-	-	-
Cc1ccc(C(=O)N/C(=C\c2ccc(-c3cccc([N+](=O)[O-])c3)o2)C(=O)NCCCN2CCOCC2)cc1	0	0	0	0	0	0
CCC(CC)NC(=O)CN1CCN(S(=O)(=O)c2ccc(Br)s2)CC1	0	-	0	0	0	0
O=C1C=CC2(C=C1)O[C@H](Cc1ccccc1)[C@@H](Cc1ccccc1)O2	0	-	85	-	-	-
Oc1ccc(Br)cc1-c1cc(-c2ccccc2F)[nH]n1	0	56	0	0	0	0
COc1cccc(CNC(=O)[C@@H]2CCCN2C(=O)[C@H]2CCCCN2)c1	0	-	0	-	-	-
Cc1oc(-c2ccc(Cl)cc2)cc1-c1nn2c(-c3ccoc3C)nnc2s1	0	52	0	0	0	0
CCOC(=O)N1CCN(CC(=O)Nc2c(C(=O)OC)[nH]c3cc(C)ccc23)CC1	0	64	0	0	0	0
CN(C(=O)COC(=O)c1ccc2c(c1)OCCO2)c1ccccc1	0	0	0	0	0	0
O=C(N/N=C/c1ccc(N2CCOCC2)cc1)c1ccccn1	0	0	0	0	56	55
CCCCCOC(=O)c1[nH]c2c(c1C)C(=O)CC(c1ccco1)C2 (stereo unspecified)	0	140	0	0	0	0
CCCN1C(=O)/C(=C/c2ccco2)SC1=Nc1ccc(OC)cc1	47.6	0	0	0	0	0
C=CCn1c(O)c(C2=c3ccccc3=NC2=O)s/c1=N/c1nccs1	0	59	0	0	0	0
O=C(CNCc1ccccn1)Nc1ccc([N+](=O)[O-])cc1C(=O)Nc1ccccc1F	0	75	0	0	0	0
Cc1[nH]n(-c2ccccc2)c(=O)c1/C=C1\C=NN=C1c1ccccc1	0	0	0	0	0	0
COc1ccc(NC(=O)C(=O)NCCCO)cc1Cl	0	62	0	0	0	0
SMILES	SENP8 block-1	AHR act	EBI2 antag	SENP8 block-2	SENP6 block	SENP7 inh
c1ccc(-c2ccc(-c3ccccn3)nn2)nc1	-	0	-	71	83	89
Cc1ccc(S(=O)(=O)N2CCN(C(=O)c3n[nH]c4ccccc34)CC2)cc1	0	0	0	0	0	0
CN1CCN(C2CN(C3CCCCC3)S(=O)(=O)C2)CC1 (stereo unspecified)	0	-	0	-	-	-
Cc1ccc(CSCCNC(=O)CSc2ccccc2)cc1	0	0	0	0	0	0
COc1cc(-c2nc3ccccc3nc2-c2ccc(O)c(OC)c2)ccc1O	0	0	0	0	0	0
CCOc1ccc(-c2noc(-c3ccncc3)n2)cc1OCC	0	0	0	0	0	0
CC(C)c1ccc(NNC(=O)C2CCC2)cc1	0	49	0	0	0	0

Screens deposited in PubChem by several laboratories.
